Assay outcomes as filed in PubChem.
Hits are enriched below; roughly 2.1% of the tested compounds scored in any of these assays.
p53 reactivation = restores transcriptional activity of mutant p53. H1299 p53-A138V BP100-luciferase reporter, luminescence, 24 h. Potency, µM (doses to about 92.2 µM), for inactives: top-dose activity change, positive = activation, actives largely listed as activators. 320,000 tested, 0.063% active; note: potency is the fitted concentration of half-maximal effect; % of control where 0% means no effect; nearly all actives have a fitted effect of over 45% in size
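p53-null H1299 cells stably carrying temperature-sensitive p53-A138V and a BP100-luciferase reporter were pinned with compounds (4-point, 1:5 series) and held 24 hrs at 37 deg C. Luminescence was read 10 min after detection reagent.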
uPA surface inh = inhibitors of cell surface uPA generation. 330,000 tested, 0.31% active. Potency, µM (titrated, usually from 38.3 µM), for the others: at the top dose activity change, negative = inhibition, usual class: inhibitors. AID 540303. cell surface uPA generation assay, qHTS; active = well fitted inhibition curve with a large enough effect; inconclusive = small, poorly fitted or top-dose-only effect; inactive = no such curve, though single readings can be large or run the other way; tested in mouse RAW 264.7 cells; note: potency is the fitted concentration of half-maximal effect; % is set by controls: 0 for no effect and ±100 for the full control effect; nearly all actives have a fitted effect of over 55% in size
ClpP mod = qHTS Assay for Activators of ClpP; 340,000 tested, 1.9% active; Potency, µM (titrated, usually from 57.5 µM), for the others: at the highest dose activity change, negative = active; purified B. subtilis ClpP, FRET peptide cleavage, 20 min; AID 651965, 2013; ATP-dependent Clp protease proteolytic subunit (Bacillus subtilis (strain 168)), P80244; active = well fitted falling curve with a large enough effect; inconclusive = small, poorly fitted or top-dose-only effect; inactive = no such curve, though single readings can be large or run the other way; note: potency is the fitted concentration of half-maximal effect; the source files actives as falling curves though it sought activators and does not explain the sign; nearly all actives have a fitted effect of over 65% in size
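Purified B. subtilis ClpP, 10 microg/mL final in Tris/HCl pH8 with KCl, BSA, glycerol and Tween-20, cleaved an Abz/nitrotyrosine-quenched decapeptide. Fluorescence (ex 320, em 430) was read at 0 and 20 min at room temperature. Delta was normalized to 5.8 microM ADEP and DMSO/no-enzyme controls.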
Giardia kill = kills Giardia lamblia; Giardia lamblia trophozoite viability; activity change, % at 7.66 µM, hits read low; 340,000 tested, 0.15% active; AID 540267; in the data active = activity change below about -80%; inconclusive = between about -30% and that limit;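 note: parasites exposed to compound for two days anaerobically before the ATP read; % is set by controls: 0 for no effect and ±100 for the full control effect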
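Killing of trophozoites was scored by loss of ATP luminescence after a 48 hrs anaerobic exposure to compounds at 37 deg C, using 100 cells per well.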
Mito fusion act = blocks mitochondrial division or promotes mitochondrial fusion; S. cerevisiae fusion-defective mutant growth rescue, CellTiterGlo 48 h; Potency, µM (doses to about 46.1 µM), for the others: at the top dose growth rescue (activation), most hits filed as activators; 320,000 tested, 0.23% active; AID 485298; note: potency is the fitted concentration of half-maximal effect; % of control where 0% means no effect; nearly all actives have a fitted effect of over 45% in size
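Temperature-sensitive fusion-defective S. cerevisiae (e.g. fzo1-1, mgm1-5) were grown with compound in YPEG medium (3% ethanol, 3% glycerol) for 48 hours at 37C. Growth rescue was measured as viability by CellTiterGlo luminescence after 10 minutes at ambient.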
B2AR arrestin = beta2AR (human) beta-arrestin recruitment activity; AID 492947; 330,000 tested, 0.02% active; Potency, µM (titrated, usually from 46.1 µM), for the others: top-dose activation, actives largely listed as activators; beta-arrestin recruitment to beta2AR, cell-based reporter;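 note: potency is the fitted concentration of half-maximal effect; 0% = DMSO controls and full agonism = EC100 isoproterenol or metaproterenol; nearly all actives have a fitted effect of over 65% in size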
Active calls of the source: *; ? = inconclusive; · = no result shown. Unless noted, calls come from the whole dose curve; as a rule, active = well fitted curve in the direction sought with a large enough effect; inconclusive = small, poorly fitted or top-dose-only effect, or another doubt; inactive = no such curve, though single readings can be large; an effect the other way counts as inactive or inconclusive.

SMILES	p53 reactivation	uPA surface inh	ClpP mod	Giardia kill	Mito fusion act	B2AR arrestin
Cc1ccc(NC(=O)CN2C(=O)c3ccccc3C2=O)cc1	10.6%	-1.5%	28.2µM*	-24.9	1.3%	0.4%
COc1ccc2nc(-c3ccccc3)nc(SC)c2c1	·	-19.5%	22.4µM*	-25.9	·	·
CC(C)COc1ccc(C(=O)OC2CC(C)(C)OCC2CN(C)C)cc1 (centres undefined)	0.7%	8.6%	20µM*	24.7	-21.3%	2.7%
Cc1ccc(NC(=O)Cn2c(=O)n(CC3CCC(C(=O)NC(C)C)CC3)c(=O)c3sccc32)cc1 (centres undefined)	·	·	-1.8%	·	·	·
CCCCc1cc(=O)oc2cc(OCc3nn[nH]n3)c(Cl)cc12	5.7%	-6.0%	28.2µM*	-15.0	4.4%	0.2%
COc1ccc(CC(=O)Nc2cccc(-c3cn4ccccc4n3)c2)cc1	14.5%	-4.6%	20µM*	-9.5	9.4%	-1.9%
CCn1nc(C(=O)NCC(c2cccs2)N2CCOCC2)c2ccccc2c1=O (centres undefined)	-13.7%	2.4%	0.0%	25.6	7.3%	3.7%
Cc1nc2c3cc(F)ccc3n(Cc3ccc(F)cc3)c2s1	4.0%	3.55µM*	2.7%	-19.7	-5.2%	-0.1%
COC(=O)CSc1nc(-c2cccs2)ccc1C#N	?	·	6.31µM*	-3.3	2.6%	-0.1%
CN(C)c1ccc(/C=C2\C=Cc3ccccc32)cc1N	·	·	0.5%	·	·	·
CCOC(=O)C1CCN(c2nc(-c3ccccc3)nc3c2oc2ccccc23)CC1	2.7%	7.5%	31.6µM*	-11.4	16.8%	-1.7%
Cc1ccc(C)c(OCCC(=O)OCC(=O)N2CCN(S(=O)(=O)c3ccc(Cl)cc3)CC2)c1	-17.7%	10µM*	-4.2%	2.7	-1.2%	-0.2%
CC(=O)N1N=C(c2ccc(C(C)(C)C)cc2)OC1(C)C	14.6%	-0.7%	31.6µM*	7.2	-3.6%	0.3%
Nc1c(S(=O)(=O)c2cccs2)c2nc3ccccc3nc2n1Cc1ccccc1	-1.0%	-1.3%	35.5µM*	-4.4	-0.6%	3.6%
CN(C(=O)COC(=O)C1CSC2(C)CCC(=O)N12)c1ccccc1 (centres undefined)	1.2%	8.6%	28.2µM*	-2.4	-7.0%	-0.4%
COc1ccc2oc(C(=O)OCC(=O)NC(C)(C#N)C3CC3)c(C)c2c1 (centres undefined)	2.2%	10.1%	31.6µM*	-5.6	-4.8%	-0.4%
COc1ccc(Br)cc1CNC(=O)c1ccc2c(c1)nc1n2CCCCC1	·	·	-0.9%	·	·	·
Cc1cccc2nc(-c3cccc(NC(=O)c4ccc(Cl)cc4)c3)cn12	6.7%	-28.0%	37.5%	-1.5	26.7%	2.0%
COc1ccc(CC(=O)N/N=C(\C)c2cccc(NC(=O)C3CC3)c2)cc1	·	-2.9%	-1.3%	3.7	-0.9%	0.0%
CCC(C)(C)n1nnnc1C(c1cc2cc3c(cc2[nH]c1=O)OCO3)N1CCN(C)CC1 (centres undefined)	0.8%	9.3%	8.91µM*	18.2	1.3%	0.6%
CCCN(CC1CC1)C(=O)CSc1nnc(-c2cc(-c3cccs3)nc3ccccc23)o1	0.8%	-0.6%	25.1µM*	-23.4	1.1%	-0.5%
Clc1ccccc1-c1nnc(-c2cccs2)o1	?	-8.3%	·	-15.4	-4.3%	0.4%
COc1cccc(Cn2nnc(C(=O)NCc3ccc(Cl)cc3Cl)c2N)c1	·	·	-2.2%	·	·	·
Cc1cccc(Cn2c(CN3CCC(C(=O)NCCc4ccccc4)CC3)cc3ccccc32)c1	·	·	-5.6%	·	·	·
Cc1ccc(-c2cc(N)n(-c3ccc(C)cc3)n2)cc1	?	-2.6%	-1.0%	-15.6	-2.5%	-0.4%
Cc1cc(=O)oc2cc(Oc3ncccc3[N+](=O)[O-])ccc12	1.3%	·	-1.0%	-13.5	-2.5%	-0.3%
Cc1ccc(Oc2nc(-c3ccccc3)ncc2S(=O)(=O)c2ccc(C)cc2)cc1	-1.7%	11.8%	22.4µM*	3.2	-4.4%	-1.0%
COc1cccc(/C=N/Nc2nc3ccccc3n3cnnc23)c1	1.2%	-12.8%	-6.4%	18.2	-2.8%	-0.7%
